# PubChem BioAssay
# Where “and” joins values, the source holds several entries; their conditions need not be identical. Equal entries are not always repeated. Calls of active or inactive are those of the source. Rule as the data show it, unless noted: active = inhibition above about 80%; inactive = the rest.
# How the values were obtained:
# [1] = growth inhibition, single agents and combos, LFS_MB_1R, cell-based, cisplatin or BGB combos, synergistic combos for chromothripsis tumors (AID 1671452); conditions: LFS_MB_1R medulloblastoma cells, stronger effect = higher value;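 also: cells exposed for 96 hours before readout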
# [2] = growth inhibition, single agents and combos, CRL2098, cell-based, BGB or cisplatin IC20 combos, synergistic combos for chromothripsis tumors (AID 1671454); conditions: CRL2098 osteosarcoma cells, drug combinations, stronger effect = higher value;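 also: cells exposed for 96 h before readout; 0% = vehicle DMSO and 100% = killing by high DMSO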
# [3] = growth inhibition, single agents and combos, HD-MB03, cell-based, BGB or cisplatin IC20 combos, synergistic combos for chromothripsis tumors (AID 1671455; in the data active = inhibition above about 83%;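 also: 0% = vehicle DMSO and 100% = high DMSO as cytotoxic control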); conditions: HD-MB03 medulloblastoma cells, stronger effect = higher value
# [4] = growth inhibition, single agents and combos, UWB1.289, cell-based, BGB or cisplatin combos, synergistic combos for chromothripsis tumors (AID 1671456); conditions: UWB1.289 ovarian carcinoma cells, stronger effect = higher value;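 also: cells exposed to compound for four days; 0% = vehicle DMSO and 100% = killing by high DMSO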
# [5] = growth inhibition, single agents and combos, LFS_MB_2R, cell-based, cisplatin combos, synergistic combos for chromothripsis tumors (AID 1671457); conditions: LFS_MB_2R medulloblastoma cells, stronger effect = higher value;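 also: cells exposed to compound for four days before readout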
# [6] = UWB1.289_BRCA1 ovarian cancer growth, cell-based, BGB or cisplatin combinations (AID 1671459); conditions: UWB1.289 BRCA1 ovarian carcinoma, drug combinations, stronger effect = higher value
# [7] = drug combination toxicity in non-malignant astrocytes – cell-based, BGB or cisplatin IC20 combos, cytotoxicity control for chromothriptic childhood tumor combination screen (AID 1671460); conditions: Human astrocytes, viability inhibition, drug combinations, at 0.5 µM, stronger effect = higher value;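 also: cells exposed to compounds for 96 hours before viability readout; 0% = vehicle and 100% = killing control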
# [8] = liver-stage malaria parasite load reduction – cell-based, known kinase inhibitor set, luminescence, hepatoma host viability (AID 624392; call rule not given here;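 also: infected cells incubated roughly two days before readout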); conditions: Plasmodium liver stage in hepatoma cells, luciferase luminescence, concentration not given here; liver cell % of control: measured here: host liver cell viability; parasite % of control: stronger effect = lower value
# [9] = galactose survival enhancers in mitochondrial complex I cybrids – cell-based, galactose medium, ATP luminescence, primary screen (AID 1645843;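 active = z-score of at least 1.8 in each of two replicates, scored against plate mean and spread of sample wells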;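 also: positive z means more ATP and so rescue of galactose-driven cybrid death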); conditions: complex I mutant cybrid cells, 72 h, stronger effect = higher value
# [10] = P. berghei load reduction in hepatocytes – cell-based, HepG2, luciferase luminescence, HepG2 viability, primary screen (AID 624349; in the data active = parasite load remaining mostly below about 12%, no sharp cut-off; inactive = mostly above about 10%;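 also: 100% = mean of DMSO negative control wells on the same plate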); conditions: P. berghei liver stage in HepG2, luciferase luminescence, concentration not given here; parasite load remaining: stronger effect = lower value; viability: measured here: HepG2 viability without parasites
# [11] = target: NAD(+) hydrolase SARM1 (Homo sapiens) (UniProt Q6SZW1); experiment: blocking NAD cleavage by SARM1 SAM-TIR – cell lysate, NAD-Glo luminescence (AID 1508614;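 active = compound whose remaining NAD level is above about 45 nM, limit read from the data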;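 also: higher remaining NAD means stronger inhibition of SARM1 NADase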); conditions: SAM-TIR HEK293T lysate NADase, at 1 µM, stronger effect = higher value
# [12] = target: Mitogen-activated protein kinase 7 (Homo sapiens) (UniProt Q13164); experiment: Gal4-ERK5 driven luciferase induction – cell-based, HTS, primary screen (AID 1508626;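 active = luciferase signal above three times the same-plate solvent-only control wells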;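 also: luciferase driven by Gal4-ERK5 fusion binding five Gal4 sites before minimal TATA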); conditions: HeLa Gal4-ERK5 transactivation, 18 h, at 5 µM, stronger effect = higher value
# [13] = tested on: Hepatitis C virus NS3 helicase; experiment: blockers of NS3h binding to ssDNA – biochemical, fluorescence polarization, LOPAC1280 library, primary screen (AID 687035; in the data active = inhibition above about 37%); conditions: Purified HCV NS3 helicase, Cy5-dT15 ssDNA binding fluorescence polarization; stronger effect = higher value; concentration not given here
# [14] = compounds altering Cy5-DNA-NS3h complex signal – biochemical, LOPAC1280, artefact control for HCV NS3 helicase inhibitor project (AID 687037; call rule not given here); conditions: Cy5-DNA-NS3h complex fluorescence interference counterscreen
# [15] = blockers of cellular phospholipid synthesis – cell-based, LOPAC library, screen 4, primary screen (AID 1347384; call rule not given here); conditions: animal cells, phospholipid biosynthesis inhibition screen; at 10 µM
# [16] = compounds altering circadian rhythm period length – cell-based, LOPAC library, luminescence reporter (AID 2774; call rule not given here;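 also: values are relative to mean of DMSO wells on each plate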); conditions: circadian reporter cells, at 7 µM, actives lie on both sides
# [17] = measured here: combination with BGB IC40, at 0.05 µM
# [18] = measured here: combination with cisplatin, at 0.5 µM
# [19] = measured here: combination with cisplatin, at 5 µM
# [20] = measured here: combination with BGB at IC20, at 0.5 µM
# [21] = measured here: combination with cisplatin at IC20, at 0.5 µM
# [22] = measured here: combo with BGB at IC20, at 0.5 µM
# [23] = measured here: combo with cisplatin at IC20, at 0.5 µM
# [24] = measured here: inhibition with BGB combination, at 0.05 µM
# [25] = measured here: inhibition with cisplatin combination, at 0.05 µM
# [26] = BGB combination, concentration series, at 5 µM
# [27] = cisplatin combination, concentration series, at 5 µM
# [28] = measured here: combo with BGB IC20
# [29] = measured here: combo with cisplatin IC20
# Chain of NAD(+) hydrolase SARM1 (Homo sapiens) (Q6SZW1 whole entry, looked up, the tested form may be a part): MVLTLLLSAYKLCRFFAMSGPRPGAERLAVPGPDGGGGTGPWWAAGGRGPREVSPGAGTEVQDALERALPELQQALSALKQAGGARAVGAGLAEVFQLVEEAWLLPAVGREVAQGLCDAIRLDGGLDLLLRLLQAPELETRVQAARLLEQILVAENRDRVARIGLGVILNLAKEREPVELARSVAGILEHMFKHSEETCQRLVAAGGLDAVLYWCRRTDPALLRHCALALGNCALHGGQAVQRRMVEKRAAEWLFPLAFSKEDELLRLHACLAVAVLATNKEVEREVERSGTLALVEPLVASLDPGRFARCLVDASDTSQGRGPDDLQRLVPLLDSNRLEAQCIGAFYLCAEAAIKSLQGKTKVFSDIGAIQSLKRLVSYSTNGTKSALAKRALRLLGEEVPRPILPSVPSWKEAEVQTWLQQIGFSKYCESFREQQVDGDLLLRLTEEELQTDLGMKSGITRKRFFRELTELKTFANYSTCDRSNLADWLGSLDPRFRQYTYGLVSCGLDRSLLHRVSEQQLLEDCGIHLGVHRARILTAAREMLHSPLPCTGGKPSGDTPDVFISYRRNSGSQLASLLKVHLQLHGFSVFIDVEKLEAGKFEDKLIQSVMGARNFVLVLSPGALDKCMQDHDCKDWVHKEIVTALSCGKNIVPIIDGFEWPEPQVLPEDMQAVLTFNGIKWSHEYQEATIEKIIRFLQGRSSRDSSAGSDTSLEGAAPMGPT
# Chain of Mitogen-activated protein kinase 7 (Homo sapiens) (Q13164 whole entry, looked up, the tested form may be a part): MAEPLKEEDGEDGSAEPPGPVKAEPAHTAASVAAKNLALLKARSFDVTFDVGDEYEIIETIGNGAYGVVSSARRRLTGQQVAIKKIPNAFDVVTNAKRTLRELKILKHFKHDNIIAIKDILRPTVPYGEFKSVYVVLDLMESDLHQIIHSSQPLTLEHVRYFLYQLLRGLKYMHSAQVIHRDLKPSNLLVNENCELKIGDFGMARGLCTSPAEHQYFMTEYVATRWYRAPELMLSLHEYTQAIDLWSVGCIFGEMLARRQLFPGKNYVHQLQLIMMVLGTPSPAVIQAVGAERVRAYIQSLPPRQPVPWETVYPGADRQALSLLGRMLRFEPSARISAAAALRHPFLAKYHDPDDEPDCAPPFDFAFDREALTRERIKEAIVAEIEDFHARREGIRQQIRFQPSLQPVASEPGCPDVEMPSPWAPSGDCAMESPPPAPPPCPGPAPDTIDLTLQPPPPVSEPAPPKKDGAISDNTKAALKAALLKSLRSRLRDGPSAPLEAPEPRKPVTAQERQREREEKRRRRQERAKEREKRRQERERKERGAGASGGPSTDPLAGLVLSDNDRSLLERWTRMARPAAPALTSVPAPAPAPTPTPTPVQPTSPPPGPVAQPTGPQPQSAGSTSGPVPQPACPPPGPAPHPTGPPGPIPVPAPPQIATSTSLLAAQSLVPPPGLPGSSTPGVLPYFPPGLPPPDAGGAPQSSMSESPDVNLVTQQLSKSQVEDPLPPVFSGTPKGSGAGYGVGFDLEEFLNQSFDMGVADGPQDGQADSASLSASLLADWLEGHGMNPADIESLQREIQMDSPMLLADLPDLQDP
smiles,measurement,setting,value
CN(C)Cc1ccc(-c2nc3cccc4c3n2CCNC4=O)cc1,inhibition,[1]; at 0.5 µM,-21.9% (inactive) and -12.8% (inactive)
same,inhibition,[1]; [17],-8.61% and -31.3%
same,inhibition,[1]; [18],-36.5% and -4.44%
same,inhibition,[1]; [19],-20.1% and -27.3%
same,inhibition,[2]; at 0.5 µM,-12.7% (inactive) and -34.7% (inactive)
same,inhibition,[2]; [20],3.27% and -18.3%
same,inhibition,[2]; [21],-10.7% and -61.5%
same,inhibition,[3]; at 0.5 µM,-4.1% (inactive) and -8.91% (inactive)
same,inhibition,[3]; [22],-6.79% and -18.1%
same,inhibition,[3]; [23],-1.2% and -11.2%
same,inhibition,[4]; at 0.5 µM,2.77% (inactive) and -2.19% (inactive)
same,inhibition,[4]; [24],-14.3% and 1.91%
same,inhibition,[4]; [25],-5.64% and -29.4%
same,inhibition,[5]; at 0.5 µM,-22.3% (inactive) and -21% (inactive)
same,inhibition,[5]; [18],-26.3% and -32%
same,inhibition,[5]; [19],-30.5% and -31.6%
same,inhibition,[6]; [26],7.25% and 16.2%
same,inhibition,[6]; at 0.5 µM,0.7% (inactive) and -0.32% (inactive)
same,inhibition,[6]; [27],5.02% and -8.46%
same,inhibition,[7],3.46% (inactive) and 6.94% (inactive)
same,inhibition,[7]; [28],2.28% and -1.45%
same,inhibition,[7]; [29],8.6% and 1.46%
CC(C)(N)c1ccc(-c2nc3ccccc3nc2-c2ccccc2)cc1,liver cell % of control,[8],41.6% and 76.6% and 85.6%
same,parasite % of control,[8],0.22% (inactive) and 84.1% (inactive) and 92.8% (inactive)
C=CC(=O)Nc1cccc(Nc2nc(NC3CCC(N(C)C)CC3)nc3c2ncn3C(C)C)c1 (stereo not drawn),liver cell % of control,[8],43.6%
same,parasite % of control,[8],15.4% (inactive)
COc1ccc(-c2c(-c3ccc(O)cc3O)n[nH]c2C)cc1,z-score,[9],-1.81 (inactive)
NC[C@@H]1O[C@H](O[C@H]2[C@@H](O)[C@H](O[C@@H]3[C@@H](O)[C@H](N)C[C@H](N)[C@H]3O[C@H]3O[C@H](CN)[C@@H](O)[C@H](O)[C@H]3N)O[C@@H]2CO)[C@H](N)[C@@H](O)[C@@H]1O,parasite load remaining,[10],49.2% (inactive) and 45.9% (inactive)
same,viability,[10],48% and 104%
same,remaining NAD,[11],10 nM (inactive)
same,luciferase signal,[12],28 AU (inactive)
same,z-score,[9],0.135 (inactive)
O=C(Nc1nc2ccccc2n1CCN1CCOCC1)c1cccc([N+](=O)[O-])c1,parasite load remaining,[10],33.2% (inactive)
same,viability,[10],151%
same,inhibition,[13],-2% (inactive)
same,fluorescence ratio (interference),[14],1.1 (inactive)
same,outcome,[15],inactive
same,z-score,[9],1.46 (inactive)
COc1ccc(C(=O)CC2(O)C(=O)Nc3c(Cl)ccc(Cl)c32)cc1 (stereo not drawn),inhibition,[1]; at 0.5 µM,2.98% (inactive)
same,inhibition,[1]; [17],-32.3%
same,inhibition,[1]; [18],23.2%
same,inhibition,[1]; [19],27.4%
same,inhibition,[2]; at 0.5 µM,-4.98% (inactive)
same,inhibition,[2]; [20],4.02%
same,inhibition,[2]; [21],-4.5%
same,inhibition,[3]; at 0.5 µM,57.3% (inactive)
same,inhibition,[3]; [22],58.6%
same,inhibition,[3]; [23],55.7%
same,inhibition,[4]; at 0.5 µM,11.3% (inactive)
same,inhibition,[4]; [24],-8.43%
same,inhibition,[4]; [25],-6.45%
same,inhibition,[5]; at 0.5 µM,-4.47% (inactive)
same,inhibition,[5]; [18],-11.7%
same,inhibition,[5]; [19],-26.3%
same,inhibition,[6]; [26],47.8%
same,inhibition,[6]; at 0.5 µM,14.6% (inactive)
same,inhibition,[6]; [27],51.1%
same,inhibition,[7],9.33% (inactive)
same,inhibition,[7]; [28],10.9%
same,inhibition,[7]; [29],2.7%
Nc1nc(N)c(N=O)c(OCC2CCCCC2)n1,inhibition,[13],-2% (inactive)
same,fluorescence ratio (interference),[14],0.9 (inactive)
same,outcome,[15],inactive
same,z-score,[9],1.21 (inactive)
N#Cc1c(C2CCNCC2)cc(-c2c(O)cccc2OCC2CC2)nc1N,parasite load remaining,[10],29.7% (inactive)
same,viability,[10],88.8%
O=c1[nH]c(=O)n([C@H]2C[C@H](O)[C@@H](CO)O2)cc1/C=C/Br,period change,[16],-0.01 h (inactive)
same,inhibition,[13],-1% (inactive)
same,fluorescence ratio (interference),[14],1 (inactive)
Cc1cn([C@@H]2O[C@H](CO)[C@@H](O)[C@@H]2F)c(=O)[nH]c1=O,inhibition,[1]; at 0.5 µM,-24% (inactive)
same,inhibition,[1]; [17],-37.2%
same,inhibition,[1]; [18],-20.9%
same,inhibition,[1]; [19],-19%
same,inhibition,[2]; at 0.5 µM,-20.9% (inactive)
same,inhibition,[2]; [20],-6.05%
same,inhibition,[2]; [21],-15.6%
same,inhibition,[3]; at 0.5 µM,-11.4% (inactive)
same,inhibition,[3]; [22],-16%
same,inhibition,[3]; [23],-8.28%
same,inhibition,[4]; at 0.5 µM,-3.54% (inactive)
same,inhibition,[4]; [24],-7.92%
same,inhibition,[4]; [25],2.99%
same,inhibition,[5]; at 0.5 µM,-27.6% (inactive)
same,inhibition,[5]; [18],-30.2%
same,inhibition,[5]; [19],-44.4%
same,inhibition,[6]; [26],-5.53%
same,inhibition,[6]; at 0.5 µM,-5.97% (inactive)
same,inhibition,[6]; [27],11.6%
same,inhibition,[7],10.9% (inactive)
same,inhibition,[7]; [28],14.5%
same,inhibition,[7]; [29],15.4%
O=C1NC(=O)/C(=C/c2ccc(-c3ccc(F)cc3O)o2)S1,parasite load remaining,[10],10.7% (active)
same,viability,[10],62.9%
same,inhibition,[13],0% (inactive)
same,fluorescence ratio (interference),[14],1 (inactive)
same,outcome,[15],inactive
same,z-score,[9],1.31 (inactive)
CO/N=C(/C(=O)N[C@@H]1C(=O)N2C(C(=O)O)=C(CSC(=O)c3ccco3)CS[C@H]12)c1csc(N)n1,remaining NAD,[11],10 nM (inactive)
